Screening data: PubChem BioAssay, several laboratories
In the library only some 3.2% were active in any assay of this set; here they are far more common.
SKN-1 inh = C. elegans SKN-1 inhibition; inhibition, % at 21.8 µM; C. elegans VP596 Pgst-4::GFP/RFP ratio, acrylamide-induced, 24 h; 0.49% of 360,000 active;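 active = interference check ratio from 0.5 to 1.5 plus GFP to RFP signal ratio inhibition reaching or exceeding a fixed threshold, cut at about 30% in these data, passing the limit was not always enough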
MEKK3 PB1 HTS = MEKK3-MEK5 PB1 interaction, increase or decrease; bead-based flow cytometry, Alexa488-MEK5 binding to MEKK3; actives lie on both sides; 0 = blocked by unlabeled MEK5, 100 = vehicle; binding response (% of control), % at 10 µM; 1.4% of 290,000 active; AID 1529;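 active = binding response more than 3 SD above or below the average of its plate-row segment, actives on both sides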;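 also: Alexa488 bead fluorescence after subtracting the streptavidin-only scavenger bead signal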
Target sequence (Q99759 whole entry, looked up): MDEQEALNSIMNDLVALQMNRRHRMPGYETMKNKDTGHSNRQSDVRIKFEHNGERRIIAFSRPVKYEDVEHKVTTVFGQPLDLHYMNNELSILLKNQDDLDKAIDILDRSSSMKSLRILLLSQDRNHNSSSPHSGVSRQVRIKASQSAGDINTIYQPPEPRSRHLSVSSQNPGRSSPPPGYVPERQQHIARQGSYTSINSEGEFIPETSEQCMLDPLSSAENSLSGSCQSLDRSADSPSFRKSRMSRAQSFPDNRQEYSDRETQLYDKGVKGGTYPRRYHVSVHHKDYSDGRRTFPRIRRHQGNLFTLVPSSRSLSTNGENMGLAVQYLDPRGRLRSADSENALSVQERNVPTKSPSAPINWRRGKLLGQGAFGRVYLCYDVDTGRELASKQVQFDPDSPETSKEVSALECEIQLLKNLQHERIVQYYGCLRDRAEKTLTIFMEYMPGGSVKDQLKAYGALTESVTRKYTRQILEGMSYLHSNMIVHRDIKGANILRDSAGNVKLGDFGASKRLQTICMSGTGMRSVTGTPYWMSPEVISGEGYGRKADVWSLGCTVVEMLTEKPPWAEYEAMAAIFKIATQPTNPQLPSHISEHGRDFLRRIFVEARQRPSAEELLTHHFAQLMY
CendR NRP1 mod = modulators of CendR peptide binding to human neuropilin-1 | FAM-RPARPAR peptide binding to NRP-1, fluorescence polarization | inhibition, % at 25 µM | 0.85% of 360,000 active | AID 602438;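 active = inhibition or corrected inhibition above about 18%, plus a signal ratio from 0.5 to 1.5, limit read from the data, passing the limit was not always enough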
MEKK2 WT-MEK5 = raises or lowers MEK5 binding to wildtype human MEKK2 PB1 domain. Q9Y2U5. bead flow cytometry, Alexa488-MEK5 binding to MEKK2 WT; actives lie on both sides. binding response (% of control), % at 10 µM. 1.1% of 290,000 active. AID 1531; in the data active = binding response below about 67% or above about 130%
MEKK2 mut-MEK5 = signal of MEK5 binding to mutant human MEKK2 PB1 domain; AID 1530; bead flow cytometry, Alexa488-MEK5 binding to MEKK2 mutant; 0.35% of 290,000 active; percent response, % at 10 µM; in the data active = percent response above about 24%, passing the limit was not always enough
MEKK2wt confirm = raises or lowers MEK5 binding to wildtype human MEKK2, retest; shares compounds with MEKK3 PB1 HTS; bead flow cytometry, Alexa488-MEK5 binding to MEKK2 WT; actives lie on both sides; binding response (% of control), % at 10 µM; 2.4% of 5,900 active; in the data active = binding response below about 16% or above about 210%; inactive = in between
MEKK2mut confirm = signal of MEK5 binding to mutant human MEKK2, retest; shares compounds with MEKK3 PB1 HTS; bead flow cytometry, Alexa488-MEK5 binding to MEKK2 mutant; percent response, % at 10 µM; 2% of 5,900 active; AID 1893; in the data active = percent response mostly above about 71%, no sharp cut-off; inactive = mostly below about 38%;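 also: higher means compound restores mutant binding toward wildtype level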
MEKK3 confirm = confirmation of inhibitors of MEK5 binding to human MEKK3 | shares compounds with MEKK3 PB1 HTS | bead flow cytometry, Alexa488-MEK5 binding to MEKK3; hits give low values | binding response (% of control), % at 10 µM | 1.8% of 5,900 active | AID 1894;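 active = binding response below 72% of control, or above a set upper limit, though filed actives all read lower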;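 also: 100% = DMSO only wells and 0% = binding blocked by excess unlabeled MEK5; lower values mean stronger disruption of MEK5 binding to MEKK3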
The depositor's hits bear a star; [ ] = dose if it differs, or a comment.

For COc1cccc(-c2cnc3c(NC(C)=O)cc(-c4ccsc4)cn23)c1 the results were SKN-1 inh 8 and CendR NRP1 mod -6.
Screening CC(=O)NCCNC(=O)c1ccc(CSc2nc3ccccc3s2)cc1 returned SKN-1 inh 2, MEKK3 PB1 HTS 103, CendR NRP1 mod -4, MEKK2 WT-MEK5 108 and MEKK2 mut-MEK5 4.
CCN(CC)CCN(C(=O)c1ccc2ccccc2c1)c1nc2cc3c(cc2s1)OCO3 was read as SKN-1 inh 6, MEKK3 PB1 HTS 105, CendR NRP1 mod 4, MEKK2 WT-MEK5 135*, MEKK2 mut-MEK5 21, MEKK2wt confirm 116, MEKK2mut confirm 5 and MEKK3 confirm 100.
Screening CCOC(=O)C(=O)N1CCN(c2ccccc2OC)CC1 returned SKN-1 inh -1, MEKK3 PB1 HTS 71*[inhibitor], CendR NRP1 mod 4, MEKK2 WT-MEK5 76, MEKK2 mut-MEK5 -16, MEKK2wt confirm 102, MEKK2mut confirm 2 and MEKK3 confirm 100.
For CCCCNC(=O)C1C2C=CC(C2)C1C(=O)O (stereo not drawn) the results were SKN-1 inh 9, MEKK3 PB1 HTS 149*, CendR NRP1 mod 0, MEKK2 WT-MEK5 110, MEKK2 mut-MEK5 0, MEKK2wt confirm 96, MEKK2mut confirm -7 and MEKK3 confirm 97.
Screening Cc1c(C(=O)Nc2ccc(-c3nnc4n3CCCCC4)cc2)oc2ccc(Br)cc12 returned SKN-1 inh 8, MEKK3 PB1 HTS 96, CendR NRP1 mod -27, MEKK2 WT-MEK5 1.0*[inhibitor], MEKK2 mut-MEK5 4, MEKK2wt confirm 133, MEKK2mut confirm 13 and MEKK3 confirm 98.
For CN(C)CCNc1ncnc2c1sc1nc(N3CCOCC3)c3c(c12)CC(C)(C)SC3 the results were SKN-1 inh 14, MEKK3 PB1 HTS 105, CendR NRP1 mod 2, MEKK2 WT-MEK5 141*, MEKK2 mut-MEK5 14, MEKK2wt confirm 141, MEKK2mut confirm 20 and MEKK3 confirm 107.
COc1cc(O)c(C(CC(=O)N2CCN(c3ccccc3)CC2)c2ccc(N(C)C)cc2)c(OC)c1 (stereo not drawn) was read as SKN-1 inh -2, MEKK3 PB1 HTS 85, CendR NRP1 mod 22, MEKK2 WT-MEK5 134 and MEKK2 mut-MEK5 4.
Screening CCOc1ccc(CCNC(=O)CSCC(=O)Nc2ccc(OC)cc2)cc1OCC returned SKN-1 inh 8 and CendR NRP1 mod 7.
`N#Cc1nc(-c2ccccc2)oc1NCCN1CCCCC1` gave SKN-1 inh 1, MEKK3 PB1 HTS 2.0*[inhibitor], CendR NRP1 mod 12, MEKK2 WT-MEK5 3.0*[inhibitor], MEKK2 mut-MEK5 -21, MEKK2wt confirm 108, MEKK2mut confirm 2 and MEKK3 confirm 104.
Screening O=C(NC1CCN(Cc2ccccc2)CC1)c1ccccc1OCc1ccccc1 returned SKN-1 inh 21, MEKK3 PB1 HTS 107, CendR NRP1 mod -8, MEKK2 WT-MEK5 113 and MEKK2 mut-MEK5 8.
`COC(=O)C1(C)COP(=O)(Nc2ccc(OC)cc2)OC1` (stereo not drawn) gave SKN-1 inh 6 and CendR NRP1 mod 4.
For N#CC(c1ccccc1)c1ccc2c(C(F)(F)F)cc(C(F)(F)F)nc2n1 (stereo not drawn) the results were SKN-1 inh 18, MEKK3 PB1 HTS 95, CendR NRP1 mod -8, MEKK2 WT-MEK5 91 and MEKK2 mut-MEK5 -8.
Cc1ccc(-c2nnn(CC(=O)N(CCCO)C(C(=O)NC3CCCC3)c3ccc(F)cc3)n2)o1 (stereo not drawn) was read as SKN-1 inh 6, MEKK3 PB1 HTS 102, CendR NRP1 mod 6, MEKK2 WT-MEK5 109 and MEKK2 mut-MEK5 1.
For CCCNC(=O)NC(=O)COc1c(F)c(F)cc(F)c1F the results were SKN-1 inh 4, MEKK3 PB1 HTS 97, CendR NRP1 mod 4, MEKK2 WT-MEK5 98 and MEKK2 mut-MEK5 13.
`COc1cc(CC(=O)N2CCN(C(=O)C3CCCO3)CC2)cc(OC)c1OC` (stereo not drawn) gave SKN-1 inh 13 and CendR NRP1 mod 7.
For CC(=O)Nc1nnc(C2=COCCO2)o1 the results were SKN-1 inh 4, MEKK3 PB1 HTS 58*[inhibitor], CendR NRP1 mod -5, MEKK2 WT-MEK5 78, MEKK2 mut-MEK5 -4, MEKK2wt confirm 101, MEKK2mut confirm -1 and MEKK3 confirm 99.
For COc1ccc(NC(=O)C2CC2(Cl)Cl)cc1S(=O)(=O)N1CCCCC1 (stereo not drawn) the results were SKN-1 inh 13 and CendR NRP1 mod -18.
Screening CCOC(=O)C(=NC1CCS(=O)(=O)C1)NNc1cc(Cl)ccc1Cl (stereo not drawn) returned SKN-1 inh 8, MEKK3 PB1 HTS 91, CendR NRP1 mod -7, MEKK2 WT-MEK5 92 and MEKK2 mut-MEK5 1.
For COc1ccc2nc3cc(Cl)ccc3c(Nc3cc(C(C)C)c(O)cc3C)c2c1 the results were SKN-1 inh -5, MEKK3 PB1 HTS 87, CendR NRP1 mod 8, MEKK2 WT-MEK5 146*, MEKK2 mut-MEK5 44*, MEKK2wt confirm 189, MEKK2mut confirm 75* and MEKK3 confirm 106.
`Cc1[nH]n(-c2ccc([N+](=O)[O-])cc2)c(=O)c1C=NCCN1CCN(C(=O)c2cccc(F)c2)CC1` gave SKN-1 inh 12, MEKK3 PB1 HTS 127*, CendR NRP1 mod 2, MEKK2 WT-MEK5 126, MEKK2 mut-MEK5 8, MEKK2wt confirm 110, MEKK2mut confirm 13 and MEKK3 confirm 105.
For O=C(Nc1sc2c(c1C(=O)O)CCC2)c1ccco1 the results were SKN-1 inh -26, MEKK3 PB1 HTS 100, CendR NRP1 mod -4, MEKK2 WT-MEK5 101 and MEKK2 mut-MEK5 3.
CCN(CC)c1nc2ccccc2c(N)c1-c1ccccc1 was read as SKN-1 inh -6, MEKK3 PB1 HTS 114, CendR NRP1 mod 3, MEKK2 WT-MEK5 123, MEKK2 mut-MEK5 26*, MEKK2wt confirm 106, MEKK2mut confirm 0 and MEKK3 confirm 99.
For O=C(NCCCN1CCC(Cc2ccccc2)CC1)c1ccc2nc(N3CCOCC3)sc2c1 the results were SKN-1 inh 0, MEKK3 PB1 HTS 104, CendR NRP1 mod -4, MEKK2 WT-MEK5 144*, MEKK2 mut-MEK5 9, MEKK2wt confirm 147, MEKK2mut confirm 17 and MEKK3 confirm 101.
`COc1ccccc1NC(=O)CN1CCC(n2nnc3cc(F)ccc32)CC1` gave SKN-1 inh -7, MEKK3 PB1 HTS 103, CendR NRP1 mod 5, MEKK2 WT-MEK5 106 and MEKK2 mut-MEK5 -2.
